Laboratory results taken from PubChem BioAssay AID651919 (Sanford-Burnham Center for Chemical Genomics, 2012).

Molecular target: C-X-C chemokine receptor type 6 (Homo sapiens) (UniProt O00574)
Experiment: CXCR6 and CXCR5 receptor antagonist panel, profiling panel, selectivity assay for CXCR6 antagonist project, cell-based, CHO-K1 PathHunter beta-arrestin, luminescence, set 4 (AID 651919)
Settings: run 3, at 79 µM (top of the series)

Chain of C-X-C chemokine receptor type 6 (Homo sapiens) (O00574 whole entry, looked up): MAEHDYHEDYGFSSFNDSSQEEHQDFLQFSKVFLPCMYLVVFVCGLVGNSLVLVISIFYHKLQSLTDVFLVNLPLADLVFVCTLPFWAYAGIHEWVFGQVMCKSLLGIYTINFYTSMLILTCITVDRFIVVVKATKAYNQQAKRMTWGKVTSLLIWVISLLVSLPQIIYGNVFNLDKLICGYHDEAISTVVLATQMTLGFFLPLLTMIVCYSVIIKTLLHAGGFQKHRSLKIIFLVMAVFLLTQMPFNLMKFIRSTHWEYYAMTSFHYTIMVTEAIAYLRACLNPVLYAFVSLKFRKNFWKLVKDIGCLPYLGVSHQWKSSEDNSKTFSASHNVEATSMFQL

Structure (SMILES)	inhibition [%]
COc1cc(C(=O)NC2CC3CCCC(C2)N3CC(=O)Nc2ccccc2)cc(OC)c1OC (configuration not stated)	92.7
COc1cc(C(=O)NC2CC3CCCC(C2)N3CC(=O)Nc2ccccc2Cl)cc(OC)c1OC (configuration not stated)	99.1
